# This excerpt belongs to a sample that is enriched for hits.
# Pf Dd2 growth: Plasmodium falciparum Dd2 growth inhibition | P. falciparum Dd2 growth, SYBR Green, 72 h | Potency, µM (titrated, usually from 28.9 µM), inactives show top-dose activity, negative = inhibition, hits mostly inhibitors | 120,000 compounds, 4.3% hits | AID 1347417; active = well fitted inhibition curve with a large enough effect;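 also: plate controls were DMSO vehicle for no effect and reference drug for full effect; nearly all actives have a fitted effect of over 65% in size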
#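 Readout: SYBR Green fluorescence, 485 nm excitation, 535 nm emission, after ~16 h lysis at 37C. Before that, Dd2-infected red cells (2.5% hematocrit) grew 72 h with compound, 29 uM top final concentration.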
# * = called active by the depositor; i = inactive; [ ] = another dose, or the depositor's remark. Potency is read from the fitted curve at half-maximal effect.
SMILES,Pf Dd2 growth
CC1(C)Cc2c(cnn2-c2ccc(F)cc2)C(NC(=O)c2cc(C3CC3)[nH]n2)C1 (stereo not drawn),-13%
COc1ccc2[nH]c3c(c2c1)CCNC31CCN(C(=O)COc2ccc(F)cc2)CC1,i
Cc1cn2nc(C(=O)NCc3cccc(C(F)(F)F)c3)cc2c(N2CCSCC2)n1,i
Cn1cnnc1CC1CCCN(C(=O)C2CCCC2)C1 (stereo not drawn),3%
CC(C)CCC(=O)N1C[C@@H](CO)[C@H](c2ccccn2)C1,12%
CCC(=O)N1CCCCCCn2c(nnc2-c2ccc(F)cc2)CC1,-8%
CC1=C[C@@H](CN2CCC(CO)CC2)[C@H](C(C)C)C[C@H]1Cc1nnc(-c2ccccc2)o1,-16%[44.1 µM]
CN1CCC(Oc2nccnc2N2CCc3ccccc3C2)C1 (stereo not drawn),8.9µM*
COc1ccccc1NC(=O)C1=C(C)Nc2c(C(=O)Nc3ccc(C)cc3)cnn2C1c1cccc(OC)c1OC (stereo not drawn),13%
Cc1cc(C)c(Cn2c3ccccc3c3cnn(CC(=O)NC4CCCCCC4)c(=O)c32)c(C)c1,9%
COc1cc2cc(CN3CCC[C@@H]3CO)c(-c3cccc(Cl)c3)nc2cc1OC,13µM*
COc1cccc(CN2CCCC(C(=O)NCc3ccccc3)CCNC(=O)CC2)c1 (stereo not drawn),6.3µM*
O=C(NCc1ccccc1)O[C@@H]1CO[C@H]2[C@@H]1OC[C@@H]2Nc1nccc(-c2ccc3c(c2)OCO3)n1,i
NC(=O)NCCN1CCCC(N2CCN(Cc3ccc4c(c3)OCO4)CC2)C1 (stereo not drawn),9%
Cc1ccccc1Cn1c(SCc2ccc(C(=O)N3CCCCC3)cc2)nc2ccncc21,7.9µM*
O=C(NCc1nnc2ccc(-c3ccccc3)nn12)c1cc2ccccc2[nH]1,i
Cn1nnnc1C1CCCN(C(=O)c2ccc(F)cc2)C1 (stereo not drawn),9%
CC(=O)Nc1ccc(NC(=O)Cn2c(C)cc3nc4n(c(=O)c32)CCCC4)cc1,i
O=C(NCc1cccnc1)C1CCC(=O)N1C1CCN(C(=O)Cc2ccccc2F)CC1 (stereo not drawn),-14%
COc1ccc(-n2c3c(cc(-c4nc(-c5ccc(Cl)cc5)cs4)c2=O)C(=O)CC(C)(C)C3)cc1Cl,8%
COc1ccc(NC(=O)Cn2c(C)cc3nc4n(c(=O)c32)CCC4)cc1Cl,i
O=C(C1CCCO1)N1CCN(c2nc(-c3ccncc3)nc3c2CNC3)CC1 (stereo not drawn),5%
CC(c1cccs1)N(C)Cc1cccc2ccccc12 (stereo not drawn),13µM*
CN1C(=O)COC[C@@H]1[C@H](O)c1ccc(NC(=O)Cc2ccccc2)cc1,-14%[44.1 µM]
Cc1cccnc1CN1C[C@@H](F)[C@@H](OCc2nc3ccccc3o2)C1,-15%[44.1 µM]
SMILES,Pf Dd2 growth
O=c1cc(-c2ccccc2)c2cc(Cl)c3c(c2o1)CN(Cc1ccccc1)CO3,13µM*
Cc1noc(-c2cn(C3CCN(C(=O)C4(c5ccccc5)CC4)CC3)nn2)n1,12%
COc1ccc(-c2nc(C(C)C)nc3c2CCN(C(=O)c2ccccc2Cl)CC3)cc1,10µM*
CCc1ccc(-c2cn3c(n2)sc2cc(C(=O)NCC(C)c4ccccc4)ccc23)cc1 (stereo not drawn),-1%
COc1cccc(-c2ncc3c(n2)OCCN(Cc2ccccc2)C3=O)c1,i
Cc1ccsc1CN(C)C1CCc2nn(CC3CC3)c(=O)n2CC1 (stereo not drawn),14%
CNc1ccc(-c2nc(-c3ccccn3)no2)cc1[N+](=O)[O-],-25%
CN(C)CC(=O)N1C[C@@H]2C[C@H](C1)c1c(-c3cccc(C#N)c3)ccc(=O)n1C2,2%[44.1 µM]
C1CC(N2CC(OCC3CC3)C23CCOCC3)CCN1 (stereo not drawn),-1%
CN(C(=O)CN1C(=O)NC2(CCCCC2)C1=O)c1ccccc1,6%
CCOC(=O)Cn1c(=O)n(-c2ccccc2OC)c2nc(-c3ccccc3F)nc(C(N)=O)c21,-30%
O=c1c2c(CO)c(-c3ccc(F)cc3)nn2ccn1CCc1ccccc1,i
O=C(Cn1nnnc1CN1CCOCC1)N1CCN(c2ccc(Cl)cc2)CC1,-13%
Nc1c(C(=O)Nc2ccc(OC(F)(F)F)cc2)sc2nc3c(cc12)N1CCC3CC1,11µM*
COCCN1C(=O)[C@@H]2C[C@@H](CN2S(C)(=O)=O)Oc2ccccc21,10%[44.1 µM]
Cc1nc(C)c(C(=O)NCC23CCC=C2N(C)C(=O)CC3)s1 (stereo not drawn),i
O=C(Cn1nc2c(cc1=O)CCCCC2)N1CCN(Cc2ccc3c(c2)OCO3)CC1,-17%
COc1ccc2[nH]c3c(c2c1)CCNC31CCN(C(=O)C2CCN2C2CCCCC2)CC1 (stereo not drawn),13µM*
CCn1c2ccc(F)cc2c2nnc(SCCN3CCCCC3)nc21,13µM*
